Screens (PubChem BioAssay)
G9a inh – qHTS Assay for Inhibitors of Histone Lysine Methyltransferase G9a. Histone-lysine N-methyltransferase EHMT2 (Homo sapiens), Q96KQ7. G9a H3K9 monomethylation, AlphaScreen, 2 h. Potency, µM (titrated, usually from 102 µM), inactives show at the top dose activity, negative = inhibition, actives largely listed as inhibitors. hit rate 8.8% among 350,000; further: on the % scale 0 is the no-effect control and ±100 the full control effect; nearly all actives have a fitted effect of over 75% in size
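AlphaScreen read-out: biotin-H3K9 peptide (500 nM) methylation by 20 nM enzyme with 20 uM SAM, 2 h at room temperature after 15 min compound preincubation; anti-monomethyl H3K9 antibody plus donor/acceptor beads, 10 min dark.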
BAZ2B inh – qHTS Assay for Inhibitors of BAZ2B; Bromodomain adjacent to zinc finger domain protein 2B (Homo sapiens), Q9UIF8; AlphaScreen BAZ2B-H3K14Ac peptide displacement; Potency, µM (top dose mostly 114 µM), without a hit: at the top dose activity change, negative = inhibition, hits mostly inhibitors; hit rate 4.4% among 360,000; further: on the % scale 0 is the no-effect control and ±100 the full control effect; nearly all actives have a fitted effect of over 60% in size
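Protein-peptide AlphaScreen: BAZ2B 50 nM, b-H3K14Ac 50 nM, 1x PBS pH 7.4 + 0.01% Tween-20. Preincubation 30 min RT; cpd 30 min RT (top 110 uM); beads 20 min RT, light-protected.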
L3MBTL1 block – qHTS Assay for the Inhibitors of L3MBTL1; Lethal(3)malignant brain tumor-like protein 1 (Homo sapiens), Q9Y468; Potency, µM (series often up to 57.1 µM), without a hit: at the top dose activity, negative = inhibition, actives largely listed as inhibitors; AlphaScreen L3MBTL1–H3K9me1 peptide binding; hit rate 0.66% among 230,000; further: on the % scale 0 is the no-effect control and ±100 the full control effect; nearly all actives have a fitted effect of over 60% in size
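L3MBTL1 (50 nM) pre-complexed 30 min with biotinylated H3(1-15)K9me1 peptide (75 nM), then compounds added for 30 min at room temperature; AlphaScreen streptavidin donor/nickel chelate acceptor beads (10 ug/mL final) read after 30 min dark incubation.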
JMJD2A Tudor – qHTS Assay for Inhibitors of JMJD2A-Tudor Domain | Lysine-specific demethylase 4A (Homo sapiens), O75164 | AlphaScreen JMJD2A-Tudor / H3K4me3 peptide binding | Potency, µM (highest dose often 114 µM), for the others: top-dose activity change, negative = inhibition, usual class: inhibitors | hit rate 4.4% among 390,000; further: on the % scale 0 is the no-effect control and ±100 the full control effect; nearly all actives have a fitted effect of over 50% in size
HP1b binding inh – HTS for Inhibitors of HP1-beta Chromodomain Interactions with Methylated Histone Tails. hit rate 0.56% among 390,000. Chromobox protein homolog 1 (Homo sapiens), P83916. AlphaScreen HP1-beta / biotin-H3K9me3 peptide binding. AID 540317, 2011. Potency, µM (top dose mostly 114 µM), for the others: at the top dose activity change, negative = inhibition, actives largely listed as inhibitors; further: nearly all actives have a fitted effect of over 70% in size
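AlphaScreen: HP1-beta (50 nM) preformed 30 min with biotin-H3(1-18)K9me3 peptide (50 nM) in PBS pH 7.4, 0.01% Tween-20. Compound added for 30 min at RT, then streptavidin donor/nickel chelate acceptor beads (10 ug/mL) for 30 min.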
* marks the source's active call; other numbers are inactive results; ? = inconclusive; / = no result shown; [ ] = remark or other dose. Most compounds without a hit are left out; they make up all but 11% or so of the library. The call rests on the fitted dose curve; in most records, active means well fitted inhibition curve with a large enough effect; inconclusive means small, poorly fitted or top-dose-only effect; inactive means no such curve, though single readings can be large or run the other way. Potency means the concentration at half of the fitted maximal effect.

SMILES	G9a inh	BAZ2B inh	L3MBTL1 block	JMJD2A Tudor	HP1b binding inh
CN(CCO)C1=NS(=O)(=O)c2cc([N+](=O)[O-])ccc21	79µM*	0%	/	-1%	28%
COc1cc(/C=C2/C(=O)NN(c3cccc(Cl)c3)C2=O)cc(OC)c1O	14µM*	28µM*	-24%	50µM*	?
CCc1nnc(SC(CC)C(=O)Nc2cccc(OC)c2)c2cc3oc(C)cc3n12 (stereo unspecified)	?	-36%	/	-12%	8%
C/C(=N\NC(=O)c1ccc(O)cc1)c1ccc2c(c1)Nc1ccccc1S2	16µM*	50µM*	1%	79µM*	-22%
Cc1sc2ncn(-n3c(C)ccc3C)c(=O)c2c1C	-2%[59 µM]	-1%	-1%	-33%	-8%
S=C(NN=C1CCCCCC1)Nc1ccc(Cl)cc1	28µM*	-2%	/	100µM*	-18%
Brc1cc2c(cc1/C=N/Nc1nc3ccccc3s1)OCO2	25%	1%	0%	-28%	23%
CCOc1ccccc1CNC(=O)CN1C(=O)CCCc2ccccc21	6%[59 µM]	-17%	/	-10%	23%
COc1ccccc1NC(=O)c1cc2c(=O)oc3ccc(C)cc3c2s1	0.71µM*	0%	/	-12%	37%
CC(COc1ccc(/C=C/c2ccccc2)cc1)[N+](C)(C)C (stereo unspecified)	4µM*	4%	-2%	-25%	27%
CCn1c(SCC(=O)N(C)CC(=O)Nc2cccc(OC)c2)nnc1-c1ccco1	-30%	-1%	3%	-15%	11%
COCCN(C(=O)CN1CCc2ccccc2C1)c1c(N)n(Cc2ccccc2)c(=O)[nH]c1=O	40µM*	5%	-3%	-7%	31%
Cc1ccc(S(=O)(=O)c2nc(-c3ccccc3Br)oc2N(C)C)cc1	/	/	/	-21%	10%
C=CCn1c(-c2cccc(OCC)c2)n[nH]c1=S	8.9µM*	-9%	6%	22µM*	38%
Cc1ccc(S(=O)(=O)N2CCOCC2)cc1NC(=O)CNCc1ccc(Cl)cc1Cl	/	/	-3%	-17%	29%
COc1cccc(C(=O)CN2C3=NCCCN3c3ccccc32)c1	?	7%	-2%	-15%	20%
Cc1ccc(NC(=O)CCc2c(C)nc3c(-c4ccc(F)cc4)c(C)nn3c2C)cc1F	1%[59 µM]	-9%	/	-1%	30%
CCCCC1(CO)C(=O)N(c2ccccc2)N(c2ccccc2)C1=O	/	-8%	/	-23%	11%
CCN1CCN(C(=S)c2ccc(Cl)cc2)CC1	?	-1%	/	79µM*	?
CCOC(=O)C1CCCN(Cc2ccc(OC)c(OCc3ccccc3)c2)C1 (stereo unspecified)	45µM*	-39%	-2%	28µM*	?
COc1ccc(CNC(=O)c2sc3nc4c(c(C(F)(F)F)c3c2N)CCC4)cc1	21%[59 µM]	6%	16%	/	/
O=C(O)/C=C/C(=O)Nc1ccc(OCc2ccccc2)cc1	56µM*	-28%	/	-18%	51%
Cc1ccc(CN(C(=O)c2cccs2)C2CCS(=O)(=O)C2)cc1 (stereo unspecified)	1%	-19%	/	7%	30%
CCCn1c(N2CCN(C(=O)N3CCCCC3)CC2)nc2ccccc21	50µM*	?	-5%	-12%	15%
COc1ccc(OCc2nnc3n2N=C(c2ccc(C)cc2)CS3)cc1	?	-9%	/	-8%	33%
SMILES	G9a inh	BAZ2B inh	L3MBTL1 block	JMJD2A Tudor	HP1b binding inh
CN(C)c1ccc(/C=C2\CCCCC2=O)cc1	50µM*	?	-7%	?	-9%
N#Cc1c(NC(=O)c2ccc(Cn3cc(Br)cn3)o2)sc2c1CCCCCC2	11µM*	-26%	-13%	-17%	-2%
CC(C)(C)NC(=O)C(c1ccncc1)N(Cc1ccco1)C(=O)c1ccc(-c2ccccc2)[nH]1 (stereo unspecified)	22µM*	?	-16%	50µM*	?
COc1cc(N=Cc2c(CO)cnc(C)c2O)cc(OC)c1OC	-8%	-27%	-3%	?	39%
COCCCNc1nc(NCc2ccccc2OC)c2cnn(C)c2n1	48%[59 µM]	3%	/	-24%	35%
CC[C@H](C)NC(=O)c1ccc(Cn2c(=S)[nH]c3c([nH]c4ccc(OC)cc43)c2=O)cc1	56µM*	71µM*	?	?	-1%
O=C(Nc1nc2n(n1)C(c1ccccc1)C=C(c1ccccc1)N2)c1ccco1 (stereo unspecified)	22µM*	25µM*	-25%	-29%	15%
Cc1cc(-c2nc3ncccc3o2)ccc1NC(=O)COc1cc(C)c(Cl)c(C)c1	-33%[59 µM]	-5%	/	-7%	26%
COc1cccc(NC=C2C(=O)OC(C)(C)OC2=O)c1	22%	0%	2%	-4%	19%
CCC(C)N(C(=O)COC(=O)c1nc2nc(C)cc(C)n2n1)C1CCS(=O)(=O)C1 (stereo unspecified)	16µM*	-4%	7%	-1%	28%
O=S1(=O)N=C(Nc2nncs2)c2ccccc21	2µM*	56µM*	/	?	-17%
COc1cccc(N2CC(C(=O)Nc3nnc(SCc4ccccn4)s3)CC2=O)c1 (stereo unspecified)	7.9µM*	?	-5%	-24%	10%
Cc1cc(-c2n[nH]c(=S)n2/N=C/C(Cl)=C/c2ccccc2)n[nH]1	1.6µM*	?	-13%	56µM*	-18%
O=C(O)CSc1nc2ccc(NC(=O)COc3ccc(Cl)cc3)cc2s1	-42%[59 µM]	71µM*	/	?	29%
Nc1cc(=O)[nH]c(SCC(=O)NC2CCCCCCC2)n1	/	/	5%	-6%	24%[57 µM]
O=C(CSc1ccccc1C(=O)O)NC1CCCCCCC1	-39%[59 µM]	4%	/	4%	62%
Cc1ccc(CNC(=O)c2ccc(-c3nc(CN4CCc5ccccc54)c(C)o3)cc2)cc1	-27%[59 µM]	-17%	/	-35%	17%[57 µM]
CS(=O)(=O)c1ccc(C(=O)Nc2ccc(N3CCOCC3)cc2)c(Cl)c1	-7%	-13%	3%	-13%	60%
O=C(O)c1ccc(N=NN2CCCC2)cc1	35µM*	-13%	/	-6%	31%
CCOc1ccccc1NC(=O)c1nn(-c2ccc(C)cc2)c(=O)n(C)c1=O	-2%[59 µM]	-6%	/	-8%	16%[57 µM]
O=C1N=C(N2CCOCC2)S/C1=C1\C(=O)N(Cc2ccccc2)c2ccc(Br)cc21	?	/	0%	/	/
Oc1ccc2ccccc2c1/C=N/c1nc2c(s1)CCCC2	1.4µM*	-35%	/	50µM*	?
CCc1nc(SCC(=O)N2CCN(C(=O)c3ccco3)CC2)c2c3c(sc2n1)CCCC3	50µM*	-11%	-6%	?	-21%
CCCOc1ccc(Cc2nn[nH]n2)cc1	50µM*	-15%	-5%	-4%	44%
COc1cccc(CNC(=O)c2ccc(-c3nc(COc4ccccc4)c(C)o3)cc2)c1	-6%[59 µM]	-12%	/	-18%	7%
